Several values for one entry are separate records, joined by “and”; a condition that tells them apart may be missing. Equal entries are not always repeated. Activity calls are given as the source filed them.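 Rule for the calls, unless noted: active = compounds whose cell count with miR-34 switched on is under 0.7 times the count with it off; inactive = the rest.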
Experiments:
[1] = system: Aerobactin synthetase IucA (Klebsiella pneumoniae); assay: IucA aerobactin synthetase inhibitors, biochemical, Tocris library, absorbance (AID 1345561; call rule not given here;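 note: 100% = enzyme without compound and 0% = no enzyme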); settings: purified IucA enzyme assay, absorbance (OD) read-out; stronger effect = lower value;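 tested at 8 µM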
[2] = sensitizers of A549 cells to miR-34 induction, primary screen, imaging, A549 dox-inducible miR-34, nuclei and caspase counts (AID 1347080); settings: A549 miR-34 inducible, Hoechst nuclei count, 48 h
[3] = viability rescue of complex I mutant cybrids, primary screen, cell-based, galactose medium, ATP luminescence (AID 1645843;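 active = z-score of at least 1.8 in each of two replicates, scored against plate mean and spread of sample wells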;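 note: positive z means more ATP and so rescue of galactose-driven cybrid death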); settings: complex I mutant cybrid cells, 72 h, stronger effect = higher value
[4] = stronger effect = lower value, cell number ratio, induced over uninduced
[5] = measured here: relative caspase fold change +Dox/-Dox
[6] = measured here: total cells with miR-34 induction, stronger effect = lower value
[7] = measured here: total cells without miR-34 induction

Compound	remaining activity [1]	fold change [2, 4]	fold change [2, 5]	cell count [2, 6]	cell count [2, 7]	z-score [3]
CN(CCc1ccc(Cl)c(Cl)c1)CCN1CCCC1	108% (inactive)	1.01 (inactive)	0.63	8830	8750	-1.06 (inactive)
COc1ccc(-c2ccc(=N)n(CCCC(=O)O)n2)cc1	122% (inactive)	0.902 (inactive)	0.531	8640	9580	-0.295 (inactive)
FC(F)(F)c1cccc(-c2noc(-c3cc(-c4ccccc4)c(C(F)(F)F)s3)n2)c1	101% (inactive)	0.966 (inactive) and 0.884 (inactive)	1.01 and 0.898	5830 and 8210	6040 and 9290	0.175 (inactive)
Nc1nc(Nc2ccccc2)nc2c1ncn2[C@@H]1O[C@H](CO)[C@@H](O)[C@H]1O	107% (inactive)	0.978 (inactive)	0.752	9880	10100	-0.09 (inactive)
Cc1nnc(-c2ccc3occ(-c4ccc(S(C)=O)cc4)c3c2)o1 (configuration not stated)	113% (inactive)	0.855 (inactive)	1.35	4510	5270	-0.44 (inactive)
CCS(=O)(=O)N(C)[C@H]1c2cc(C#N)ccc2OC(C)(C)[C@@H]1O (racemic)	119% (inactive)	0.884 (inactive)	1.36	9180	10400	0.85 (inactive)
O=C1c2ccccc2C(Cc2ccnc(F)c2)(Cc2ccnc(F)c2)c2ccccc21	102% (inactive)	0.93 (inactive)	1.37	8150	8760	0.3 (inactive)
CCCCCCCC/C=C\CCCCCCCC(=O)N[C@@H](CO)Cc1ccc(O)cc1	129% (inactive)	0.903 (inactive) and 0.933 (inactive)	1.11 and 0.626	5590 and 5540	6200 and 5940	-0.83 (inactive)
OC[C@H]1NC[C@@H](O)[C@@H](O)[C@@H]1O	123% (inactive)	0.958 (inactive) and 0.973 (inactive)	0.787 and 0.709	4950 and 9630	5160 and 9890	-0.17 (inactive)
CC(N)=NCCCC[C@H](N)C(=O)O	91.3% (inactive)	0.958 (inactive)	0.902	8960	9350	0.135 (inactive)
O=C(NCCCN1CCCCCC1)C(c1ccccc1)C1CCCCC1 (configuration not stated)	115% (inactive)	0.949 (inactive)	0.832	8370	8820	-0.905 (inactive)
CC(O)(C(=O)Nc1ccc(S(=O)(=O)c2ccccc2)cc1)C(F)(F)F (configuration not stated)	125% (inactive)	0.907 (inactive) and 0.921 (inactive)	1.29 and 0.986	4820 and 7390	5310 and 8020	-0.32 (inactive)
COc1ccc2cccc(N3CCN(CCNC(=O)c4ccc(F)cc4)CC3)c2c1	104% (inactive)	0.924 (inactive)	0.854	7720	8360	-0.77 (inactive)
O=C1CC2(CCCC2)CC(=O)N1CCCCNCC1COc2ccccc2O1 (configuration not stated)	102% (inactive)	0.892 (inactive)	0.89	8660	9710	-1.01 (inactive)
CCCCCCCNS(=O)(=O)c1cccc2c(Cl)cccc12	95% (inactive)	0.865 (inactive)	0.629	8130	9410	-0.5 (inactive)
Cc1ccc(NC(=O)C(C)C)cc1C1CCN(Cc2ccc(Oc3ccc(F)c(F)c3)cc2)CC1	107% (inactive)	1.03 (inactive)	0.737	1330	1290	-0.705 (inactive)
CN(Cc1ccccc1)C(=O)[C@H](Cc1ccc2ccccc2c1)NC(=O)[C@@H]1C[C@@H](O)CN1C(=O)c1cn(C)c2ccccc12	102% (inactive)	0.957 (inactive)	1.21	6080	6350	3.41 (active)
Clc1cccc2c1CN(C1=NCCN1)C2	99.4% (inactive)	0.914 (inactive)	0.792	9080	9940	-0.085 (inactive)
COC(=O)[C@H](Cc1ccc([N+](=O)[O-])cc1)NC(=O)c1cccc2ccccc12	101% (inactive)	0.968 (inactive)	0.966	9700	10000	-0.13 (inactive)
O=c1nc2ccccc2c2n1CC(CN1CCN(c3ccccc3)CC1)N2 (configuration not stated)	100% (inactive)	0.869 (inactive)	0.649	9300	10700	-0.605 (inactive)
c1ccc2oc(C3=NCCN3)cc2c1	116% (inactive)	0.904 (inactive)	1.14	8470	9370	0.405 (inactive)
OC[C@H]1O[C@@H](n2cnc3c(NC4CCCC4)ncnc32)[C@H](O)[C@@H]1O	123% (inactive)	0.882 (inactive)	0.89	9040	10200	0.51 (inactive)
CCCc1c(OCC(O)COc2ccc3c(=O)cc(C(=O)O)oc3c2CCC)ccc(C(C)=O)c1O (configuration not stated)	110% (inactive)	0.998 (inactive)	0.8	8250	8260	3.91 (active)
Nc1ncnc2c1nc(Br)n2[C@@H]1O[C@@H]2COP(=O)(O)O[C@H]2[C@H]1O	114% (inactive)	0.96 (inactive)	0.834	8030	8360	-0.015 (inactive)

Compound	remaining activity [1]	fold change [2, 4]	fold change [2, 5]	cell count [2, 6]	cell count [2, 7]	z-score [3]
O=c1oc(-c2ccc(C(F)(F)F)cc2)nn1Cc1cc(Cl)ccc1O	93.9% (inactive)	1.02 (inactive)	1.81	6380	6280	-0.655 (inactive)
CN(C)C(=O)C(=O)c1cn(C)c2cc(Cl)c(C(=O)N3CCC(Cc4ccc(F)cc4)CC3)cc12	118% (inactive)	1.09 (inactive)	0.88	4920	4530	-0.96 (inactive)
CC[C@H](CO)Nc1nc(Nc2cccc(-c3ccccn3)c2)c2ncn(C(C)C)c2n1	119% (inactive)	1.12 (inactive)	1.35	1500	1340	-0.95 (inactive)
CC(C)[C@H](NS(=O)(=O)c1ccc(-c2ccc(Br)cc2)cc1)C(=O)O	100% (inactive)	0.908 (inactive)	1.47	8980	9890	0.745 (inactive)
O=S(c1ccccc1)c1ccc2nnnn2n1 (configuration not stated)	106% (inactive)	1.59 (inactive)	0.481	3220	2020	-0.805 (inactive)
CNc1cc(OC)c(C(=O)N[C@@H]2CCN(Cc3ccccc3)[C@@H]2C)cc1Cl (racemic)	104% (inactive)	0.926 (inactive)	1.02	8160	8810	-0.56 (inactive)
CN1Cc2c(C(=O)OC(C)(C)C)ncn2-c2ccsc2C1=O	105% (inactive)	0.89 (inactive)	1.34	7080	7950	0.15 (inactive)
Cc1c(C2CCN(CCc3ccccc3)CC2)noc1-c1ccc(Cl)cc1	92.3% (inactive)	0.891 (inactive)	0.892	6770	7590	-0.21 (inactive)
c1ncc(CC2CCNCC2)[nH]1	101% (inactive)	0.95 (inactive)	0.717	8900	9370	0.095 (inactive)
N=C(N)S/C=C\C(=O)O	104% (inactive)	0.952 (inactive)	0.563	8330	8750	-0.28 (inactive)
COc1ccc(C2CC(c3c(O)cc(C)oc3=O)=NCCS2)c(OC)c1 (configuration not stated)	98.6% (inactive)	1.45 (inactive)	2.3	1350	929	-0.235 (inactive)
O=C(O)c1c(Sc2ccccc2)c2cc(Cl)ccc2n1Cc1ccc(Cl)cc1	122% (inactive)	0.94 (inactive)	1.45	6730	7160	1.25 (inactive)
COC(=O)C(Cc1ccc(OCCn2c(=O)sc3cc(C(=O)c4ccccc4)ccc32)cc1)C(=O)OC	104% (inactive)	0.909 (inactive)	1.26	8190	9020	-0.89 (inactive)
CC1Nc2ccc(Cl)cc2S(=O)(=O)N1 (configuration not stated)	102% (inactive)	0.919 (inactive)	0.718	8550	9300	0.035 (inactive)
O=S(=O)(NCCCCCCc1ccccc1)c1cccc2c(Cl)cccc12	101% (inactive)	0.934 (inactive)	0.599	8620	9230	-1.14 (inactive)
c1ccc(N2CCN(Cc3nc4ccccc4[nH]3)CC2)nc1	78.8% (inactive)	0.909 (inactive)	2.02	8260	9090	0.04 (inactive)
CN=C1C=C2C(=NC=NC2=Nc2cccc(Br)c2)C=N1	82.7% (inactive)	0.699 (active)	1.7	942	1350	-0.675 (inactive)
CN(C)CCC1(c2ccc(Cl)cc2)Cc2ccccc2C(=O)O1 (configuration not stated)	122% (inactive)	0.975 (inactive)	1.4	7700	7900	-0.195 (inactive)
CNC(=O)Oc1ccc2c(c1)C1(C)CCN(C)C1N2C (configuration not stated)	128% (inactive)	0.943 (inactive)	1.32	9440	10000	-1 (inactive)
N[C@@H](Cc1cc(-c2ccc(Cl)cc2Cl)cc(CP(=O)(O)O)c1O)C(=O)O	115% (inactive)	0.913 (inactive)	0.553	8540	9350	0.635 (inactive)
N[C@H](C(=O)O)c1ccc(C(=O)O)c(C(=O)O)c1	126% (inactive)	0.986 (inactive)	0.559	9860	10000	-0.145 (inactive)
O=C(O)CCC/C=C\C[C@@H]1CO[C@H](C(F)(F)F)O[C@@H]1c1ccccc1O	111% (inactive)	0.924 (inactive)	0.777	7790	8430	0.14 (inactive)
Cc1cc(C)c(N(Cc2ccccc2)S(=O)(=O)c2ccc(OCCNC(=O)c3cc4ccccc4o3)cc2)c(C(=O)NO)c1	101% (inactive)	0.895 (inactive)	0.617	2050	2290	-0.695 (inactive)
